Results published in PubChem BioAssay (NCATS).
Values joined by “and” are separate entries in the source; they are usually repeats but may differ in a detail not shown here. Identical values can stand only once. Inconclusive results are not listed. Some compounds were tested as several samples or in several runs, with calls that do not always agree. Active and inactive are the calls of the source. Calls follow the shape of the dose curve; as a rule, active = well fitted curve in the direction sought with a large enough effect; inconclusive = small, poorly fitted or top-dose-only effect, or another doubt; inactive = no such curve, though single readings can be large; an effect the other way counts as inactive or inconclusive.

Key:
Hek293T = experiment: Primary qHTS to identify gynecologic anti-cancer compounds using libraries of approved drugs and bioactive compounds (AID 1345084); conditions: Gynecologic cancer cell panel viability, ATPlite luminescence, 48 h, control line for the selectivity index; series mostly up to 57.5 µM; also: nearly all actives have a fitted effect of over 55% in size
Summary of the method: (§1)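 Five-point cytotoxicity, 48 h drug exposure at 37 C, 5% CO2, on cells seeded 16 h beforehand. ATP content read by ATPlite luminescence.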

JEG-3 = experiment: as above; conditions: Gynecologic cancer cell panel viability, ATPlite luminescence, 48 h; series mostly up to 57.5 µM
Summary of the method: as §1

OV90 = experiment: as above; conditions: Gynecologic cancer cell panel viability, ATPlite luminescence, 48 h; series mostly up to 57.5 µM
Summary of the method: as §1

PA-1 = experiment: as above; conditions: Gynecologic cancer cell panel viability, ATPlite luminescence, 48 h; series mostly up to 57.5 µM
Summary of the method: as §1

SKOV3 = experiment: as above; conditions: Gynecologic cancer cell panel viability, ATPlite luminescence, 48 h; series mostly up to 57.5 µM
Summary of the method: as §1

Tov-21-G = experiment: as above; conditions: Gynecologic cancer cell panel viability, ATPlite luminescence, 48 h; series mostly up to 57.5 µM
Summary of the method: as §1

Tov112D = experiment: as above; conditions: Gynecologic cancer cell panel viability, ATPlite luminescence, 48 h; series mostly up to 57.5 µM
Summary of the method: as §1

[1] = Drug repurposing screens with cells derived from glioblastoma tumor samples (AID 1345199); conditions: GBM patient neurospheres viability, ATP luminescence, 48 h; also: nearly all actives have a fitted effect of over 40% in size; also: potency is read from the fitted curve at half-maximal effect
Summary of the method: (§2)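 Primary testing used CD133+ neurospheres from four GBM patients, seven concentrations, 48 h exposure and ATP-based viability; confirmation added three slower-growing patient lines.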

astro = experiment: as above; conditions: viability, ATP luminescence, 48 h; series mostly up to 45.9 µM
Summary of the method: as §2

[2] = at 45.9 µM (top of the series), tumour line B
[3] = at 45.9 µM (top of the series), tumour line D
[4] = at 46 µM (top of the series), tumour line A
[5] = at 46.1 µM (top of the series), tumour line C
[6] = at 20 µM (top of the series), tumour line C
[7] = at 21.2 µM (top of the series), tumour line B
[8] = at 21.2 µM (top of the series), tumour line D
[9] = at 21.3 µM (top of the series), tumour line A
% is scaled to controls: 0 for no effect and ±100 for the full control effect.

CC(=O)N[C@@H](CCC(=O)O)C(=O)O
inactive: Potency (Hek293T) | Potency (JEG-3) | Potency (OV90) | Potency (PA-1) | Potency (SKOV3) | Potency (Tov-21-G) | Potency (Tov112D) | activity, negative = cell killing [1, 2] 2.35% | activity, negative = cell killing [1, 3] -7.45% | activity, negative = cell killing [1, 4] -9.15% | activity, negative = cell killing [1, 5] -3.96% | Potency (astro)

Cc1cccc(C)c1NC(=O)c1ccccc1C(=O)O
inactive: Potency (Hek293T) | Potency (JEG-3) | Potency (OV90) | Potency (PA-1) | Potency (SKOV3) | Potency (Tov-21-G) | Potency (Tov112D) | activity, negative = cell killing [1, 2] -1.45% | activity, negative = cell killing [1, 3] -18.5% | activity, negative = cell killing [1, 5] -17.8%

OCCOCCN1CCN(C2=Nc3ccccc3Sc3ccccc32)CC1
inactive: Potency (Hek293T) | Potency (JEG-3) | Potency (OV90) | Potency (PA-1) | Potency (SKOV3) | Potency (Tov-21-G) | Potency (Tov112D) | activity, negative = cell killing [1, 2] -22.8% | activity, negative = cell killing [1, 3] -20.3% | activity, negative = cell killing [1, 5] 1.64%
active: Potency ([1]; tumour line A) 11.2 µM

C=C[C@@]1(C)CC(=O)[C@]2(O)[C@@]3(C)[C@@H](O)CCC(C)(C)[C@@H]3[C@H](O)[C@H](OC(C)=O)[C@@]2(C)O1
inactive: Potency (Hek293T) | Potency (JEG-3) | Potency (OV90) | Potency (PA-1) | Potency (SKOV3) | Potency (Tov-21-G) | Potency (Tov112D) | activity, negative = cell killing [1, 2] 7.18% | activity, negative = cell killing [1, 5] -36.3%

COc1ccc(S(=O)(=O)N2c3ccc(Cl)cc3[C@@](O)(c3ccccc3Cl)[C@H]2C(=O)N2CCC[C@@H]2C(N)=O)cc1OC
inactive: Potency (Hek293T) | Potency (JEG-3) | Potency (OV90) | Potency (PA-1) | Potency (SKOV3) | Potency (Tov-21-G) | Potency (Tov112D) | activity, negative = cell killing [1, 2] -16.9% | activity, negative = cell killing [1, 3] -6.65% | activity, negative = cell killing [1, 5] -27%

CCCCN1C[C@H](O)[C@@H](O)[C@H](O)[C@H]1CO
inactive: Potency (Hek293T) | Potency (JEG-3) | Potency (OV90) | Potency (PA-1) | Potency (SKOV3) | Potency (Tov-21-G) | Potency (Tov112D) | activity, negative = cell killing [1, 2] -11.2% | activity, negative = cell killing [1, 3] -2.4% | activity, negative = cell killing [1, 5] -21.4%

COc1ccc(-c2cc(C(F)F)nn2-c2ccc(S(N)(=O)=O)cc2)cc1F
inactive: Potency (Hek293T) | Potency (JEG-3) | Potency (OV90) | Potency (PA-1) | Potency (SKOV3) | Potency (Tov-21-G) | Potency (Tov112D) | activity, negative = cell killing [1, 2] -10.4% | activity, negative = cell killing [1, 3] -9.89% | activity, negative = cell killing [1, 4] -29.7% | activity, negative = cell killing [1, 5] 2.98%

N#CCC(=O)NN
inactive: Potency (Hek293T) | Potency (JEG-3) | Potency (OV90) | Potency (PA-1) | Potency (SKOV3) | Potency (Tov-21-G) | Potency (Tov112D) | activity, negative = cell killing [1, 2] -9.6% | activity, negative = cell killing [1, 3] -5.43% | activity, negative = cell killing [1, 4] -40.8% | activity, negative = cell killing [1, 5] -7.01%

OC(C#CCN1CCCC1)(c1ccccc1)c1ccccc1
active: Potency ([1]; tumour line A) 11.2 µM
inactive: Potency (Hek293T) | Potency (JEG-3) | Potency (OV90) | Potency (PA-1) | Potency (SKOV3) | Potency (Tov-21-G) | Potency (Tov112D) | activity, negative = cell killing [1, 2] -17.2% | activity, negative = cell killing [1, 5] -29.1%

C=C[C@H]1CN2CC[C@H]1C[C@@H]2[C@@H](O)c1ccnc2ccc(OC)cc12
inactive: Potency (Hek293T) | Potency (JEG-3) | Potency (OV90) | Potency (PA-1) | Potency (SKOV3) | Potency (Tov-21-G) | Potency (Tov112D) | activity, negative = cell killing [1, 2] -7.35% | activity, negative = cell killing [1, 3] -6.69% | activity, negative = cell killing [1, 5] 11.9%
active: Potency ([1]; tumour line A) 12.6 µM

CCC1NC(=O)c2cc(S(N)(=O)=O)c(Cl)cc2N1 (stereo not drawn)
inactive: Potency (Hek293T) | Potency (JEG-3) | Potency (OV90) | Potency (PA-1) | Potency (SKOV3) | Potency (Tov-21-G) | Potency (Tov112D) | activity, negative = cell killing [1, 6] -6.38% | activity, negative = cell killing [1, 7] -2.62% | activity, negative = cell killing [1, 8] -14.7% | activity, negative = cell killing [1, 9] -12.3%

CN1CCN(c2cc3c(cc2F)c(=O)c(C(=O)O)cn3-c2ccc(F)cc2)CC1
inactive: Potency (Hek293T) | Potency (JEG-3) | Potency (OV90) | Potency (PA-1) | Potency (SKOV3) | Potency (Tov-21-G) | Potency (Tov112D) | activity, negative = cell killing [1, 2] -7.1% | activity, negative = cell killing [1, 3] -1.79% | activity, negative = cell killing [1, 4] -26.7% | activity, negative = cell killing [1, 5] 5.61%

COc1ccc(CN(CCN(C)C)c2ncccn2)cc1
inactive: Potency (Hek293T) | Potency (JEG-3) | Potency (OV90) | Potency (PA-1) | Potency (SKOV3) | Potency (Tov-21-G) | Potency (Tov112D) | activity, negative = cell killing [1, 2] -6.69% | activity, negative = cell killing [1, 5] -7.28%

Cc1c(-c2ccccc2)oc2c(C(=O)OCCN3CCCCC3)cccc2c1=O
inactive: Potency (Hek293T) | Potency (JEG-3) | Potency (OV90) | Potency (PA-1) | Potency (SKOV3) | Potency (Tov-21-G) | Potency (Tov112D) | activity, negative = cell killing [1, 6] 10.4% | activity, negative = cell killing [1, 7] -10.2% | activity, negative = cell killing [1, 8] -18.3% | activity, negative = cell killing [1, 9] -8.03%

CN(Cc1ccc(C(C)(C)C)cc1)Cc1cccc2ccccc12
inactive: Potency (Hek293T) | Potency (JEG-3) | Potency (OV90) | Potency (PA-1) | Potency (SKOV3) | Potency (Tov-21-G) | Potency (Tov112D) | activity, negative = cell killing [1, 2] -23.3% | activity, negative = cell killing [1, 5] -13.6% and -21.7% | Potency (astro)
active: Potency ([1]; tumour line A) 22.4 µM | Potency ([1]; tumour line B) 12.6 µM | Potency ([1]; tumour line D) 22.4 µM

N=C(N)N1CCc2ccccc2C1
inactive: activity change, negative = cytotoxicity (Hek293T) 5.39% [at 6.55 µM] | activity change, negative = cytotoxicity (JEG-3) -0.277% [at 6.55 µM] | activity change, negative = cytotoxicity (OV90) 0.455% [at 6.55 µM] | activity change, negative = cytotoxicity (PA-1) -0.819% [at 6.55 µM] | activity change, negative = cytotoxicity (SKOV3) -11.6% [at 6.55 µM] | activity change, negative = cytotoxicity (Tov-21-G) -1.06% [at 6.55 µM] | activity change, negative = cytotoxicity (Tov112D) -0.978% [at 6.55 µM] | activity, negative = cell killing [1, 2] -7.25% | activity, negative = cell killing [1, 3] 0.46% | activity, negative = cell killing [1, 4] -7.22% | activity, negative = cell killing [1, 5] -18.5%

CCCCCCCCCCCCSCCOCCO
active: Potency ([1]; tumour line A) 35.5 µM
inactive: Potency (Hek293T) | Potency (JEG-3) | Potency (OV90) | Potency (PA-1) | Potency (SKOV3) | Potency (Tov-21-G) | Potency (Tov112D) | activity, negative = cell killing [1, 2] -1.92% | activity, negative = cell killing [1, 3] -19.1% | activity, negative = cell killing [1, 5] 9.86% | Potency (astro)
